The whole screen tested about 53,000 sequences, of which about 3,700 (7%) were called active. Many of the other results were omitted from the sample, so actives are more common in it than they were. Values without a mark were called inactive.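 The calls were made as follows: active = gene knockdowns whose robust z-score for IL-1 alpha signal is at least 2 or at most -2, so actives lie on both sides; inactive = the rest.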
experiment: Components of the Cytosolic LPS Sensing Pathway: Gene Identification via Genome-wide siRNA Screen; settings: RAW264.7 macrophages, IL-1a HTRF, actives lie on both sides, screened at 100 nM (by protocol), cells primed 5 h with Pam3CSK4 first;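 also: robust z of the log signal after scaling to non-targeting control siRNA wells of the plate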
Procedure, shortened: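 RAW264.7 mouse macrophages reverse-transfected with single siRNAs (100 nM final) for 48h, primed with Pam3CSK4 for 5 hours, then transfected with LipidA for 24 hour. Supernatant IL-1a read by HTRF; values normalized to negative-control median, log-transformed robust z-scores.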

Sequence | z-score
GGUACUUUCCUUUCGAUGCTT against Skint10 | -0.524
GGGUUGAAUAUGUAGCUUGTT against Dsg1a | 0.697
GCUAAGCGAAGAGUUUAACTT against Dlgap3 | 0.691
GGAUAAAAAUCACCCACUGTT against Vwa8 | 0.21
GGGCUGUGAACACAAGUGUTT against Megf6 | 2.02 (active)
GGACUUCAGUGAGGAUCAATT against Scg5 | 0.866
GCCUGGUUAAGGCAUGAUATT against Gm4884 | 2.63 (active)
GGAUCUGGCGGUUACUAAGTT against Gm867 | 0.776
CCUUGUUCAAAAAGAUGGCTT against Serpina1f | -2.08 (active)
CGUGCCACUUUUACCGUCCTT against Zdhhc8 | -2.43 (active)
CCCUUUUGUUUAGCUGAUCTT against Glrp1 | -2.14 (active)
GGAACAGCAGCUUCCCUAATT against 4930555G01Rik | -0.0144
GGAGGAUGACAAAAUCUAUTT against Rnf113a2 | 1.25
GGCUUUCCCAAAGACUUCUTT against Col11a2 | 0.518
GGGAGAUCUCUCACAGAUCTT against Gja10 | 1.41
GGAUAUUGAUUGCUUUGUUTT against Uox | 1.41
GCAUGCAUGCUAUUGUUUUTT against 4931431C16Rik | 0.336
CCAAUAGUUGUGGACAUGATT against Crisp1 | 1.82
GCACGGCCCUACUUUAUAGTT against Trim33 | -1.43
GCUCUUCCGAUUAAUGCAGTT against Gabra6 | 2.87 (active)
GCAGAUCAUUCCCGUGUUGTT against P2ry14 | 0.565
GGUUAAAAGAGGUGAUUAGTT against Mtfp1 | 1.9
GCAAGACACUUGAUAACUCTT against Znrd1as | 2.34 (active)

Sequence | z-score
GGAACAGAAGUCAAGUGGATT against Acsm5 | 2.69 (active)
GGAUUCACACAGAGGUAAATT against Zfp169 | -0.215
CGGUUUCACGAAUUCCUCCTT against Scaper | -2.16 (active)
GGCAUCUGAGCUGAGGAUUTT against Gem | -0.295
GCCAACCCUGAAAACCCUUTT against Gc | -2.54 (active)
GCACUAGCUAAUAAUGCAATT against Oxsm | -1.54
GGAGUACAGCAUCUCAGCATT against Cacng1 | -2.17 (active)
CCAAAGCUAAAACGGGUGGTT against Tppp3 | 0.597
GCACUCAUUGCCAGGGUCATT against Pycard | -2.54 (active)
GCUAAAAAUAAACAGUCGGTT against Pus10 | -0.642
GGACUGUACUAUGGCUCUCTT against Nt5m | 0.135
GGGUUCAGGAGAACUAACUTT against Tmem40 | -1.92
GGAAUUCCCAUUGGAAGAATT against Vmn1r232 | 0.0956
GCUUUUCCGCUUCUACCGGTT against Nrp | -0.505
GCAAGCAGACUUGUCCUUCTT against Hnrnpc | -0.155
UCAGCUGGUUUUAAUCUCUTT against Olfr1029 | -0.193
CCAUUUGAUGACAGUAAUATT against Olfr178 | 1.03
GGACCUACUACGUAAACCATT against Nedd4 | 0.434
GGGUCCCUAAGCAUGUUCCTT against Slfn10-ps | 0.618
GCUUCGACACUUUAUUUCUTT against Cnp | 0.26
GGUGACUAGGAAGAACACGTT against Tmem9b | 1.99
GGUCAAUUGUCCAUAUGACTT against Tox3 | -2.24 (active)
GGUGUGUGGUUUUUAAUAATT against Abhd3 | -0.692

Sequence | z-score
CCCAGAAUUAAACAUAGCUTT against Rrh | 0.0181
GGUUCCUCUUGUGAGUGCCTT against Gpr137b | -0.974
CGGUCAUUAAUGAAGCCUGTT against Pamr1 | 2.65 (active)
CUCAAAAUCUGGUGAUAAATT against Adam34 | 2.66 (active)
GCUUUCAUAGAAUCUUGGCTT against Rnf24 | 0.709
GGGAGAAGCAAUUUUUAACTT against Gpr34 | 0.132
GGGAUUGUGAAUUUCAUGUTT against Gca | 1.3
GCCGUCUACCCUGAUAACATT against Cp | 0.67
GGACACCAACAUAUUGUUCTT against Slc13a2 | -0.128
GGAAUUGGAUGUGAGCAACTT against Vasn | 0.586
GGACAUUGUCUACAAGUUGTT against Pcgf2 | 1.12
GCAGAGAUACCUAUCAAAGTT against Angptl4 | 1.16
GCCUUGGUACCAUAAUGCATT against Synm | 0.224
GGUAACAUACUAAAAGAAGTT against Vmn2r10 | -1.21
CGAAAAUCAAGCGGAAUUUTT against Zmiz1 | 2.49 (active)
GCUGAUGGAGAGUUAUUUGTT against Rcbtb1 | 0.675
GGUCACUAUCUCUGAUUUCTT against Bpifb2 | -1.38
GCGGCUUAGUCCAUCAGGATT against Aplf | 0.819
GGGUUUAAUCAUGAUAGAATT against Tet2 | -0.583
GGCAAAAGCACUGAAGAGATT against Ar | -0.63
GGGAGACUUGUCAUGCACATT against Slc45a2 | 0.728
GCCUGUGGCUUAAACUUCATT against Vat1l | 0.11
GCCGUGGAUCGAAUAAUUCTT against Coq7 | -1.03

Reference: PubChem BioAssay AID1508600 (Functional Genomics Laboratory (NCATS/FGL), 2020)
